Hits are enriched below; roughly 2.7% of the tested compounds scored in any of these assays.
A549 tox-1 – Nrf2 qHTS screen for inhibitors: counterscreen for cytotoxicity | A549 ARE-Fluc cells, CellTiter-Fluor viability, 18-24 h | Potency, µM (highest dose often 46 µM), actives largely listed as inhibitors | 390,000 tested, 0.16% active | AID 504648, 2011
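A549 ARE_Fluc cells in 5% FBS OPTI-MEM were exposed to compounds in concentration-response for 18-24 h at 37 deg C. Viability was read by CellTiter-Fluor fluorescence (Ex 405/Em 525) after 30 min, before the luciferase read.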
Nrf2 inh – Nrf2 qHTS screen for inhibitors; A549 ARE-Fluc reporter, luciferase luminescence, 18-24 h; Potency, µM (highest dose often 46 µM), actives largely listed as inhibitors; 360,000 tested, 2.1% active; AID 504444, 2011; further: nearly all actives have a fitted effect of over 60% in size
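Nrf2 activity is the BugLite luminescence, read 15 min after reagent at room temperature, following CellTiter-Fluor cytotoxicity readout (30 min, 37C). Compound titrations were applied for 18-24 h to 5000 A549 ARE_Fluc cells/well in 5% FBS OPTI-MEM.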
Nrf2 ARE act – qHTS of Nrf2 Activators; AREc32 ARE-luciferase reporter (MCF7-derived line), luminescence, 24 h; Potency, µM (series often up to 46.1 µM), hits mostly activators; 410,000 tested, 0.31% active; AID 624171, 2012; further: nearly all actives have a fitted effect of over 65% in size
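Reporter line AREc32 (ARE-Fluc), seeded overnight in OPTI-MEM with 5% FBS; compound pin-transferred, 24 hr at 37 deg C, 5% CO2; luminescent read-out.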
12-LOX inh – Primary qHTS assay for inhibitors of human arachidonate 12S-lipoxygenase (ALOX12): Round 2; Potency, µM (highest dose often 108 µM), hits mostly inhibitors; 580,000 tested, 1.1% active; Polyunsaturated fatty acid lipoxygenase ALOX12 (Homo sapiens), P18054; purified 12hLO, xylenol orange hydroperoxide absorbance
Target sequence (P18054 whole entry, looked up): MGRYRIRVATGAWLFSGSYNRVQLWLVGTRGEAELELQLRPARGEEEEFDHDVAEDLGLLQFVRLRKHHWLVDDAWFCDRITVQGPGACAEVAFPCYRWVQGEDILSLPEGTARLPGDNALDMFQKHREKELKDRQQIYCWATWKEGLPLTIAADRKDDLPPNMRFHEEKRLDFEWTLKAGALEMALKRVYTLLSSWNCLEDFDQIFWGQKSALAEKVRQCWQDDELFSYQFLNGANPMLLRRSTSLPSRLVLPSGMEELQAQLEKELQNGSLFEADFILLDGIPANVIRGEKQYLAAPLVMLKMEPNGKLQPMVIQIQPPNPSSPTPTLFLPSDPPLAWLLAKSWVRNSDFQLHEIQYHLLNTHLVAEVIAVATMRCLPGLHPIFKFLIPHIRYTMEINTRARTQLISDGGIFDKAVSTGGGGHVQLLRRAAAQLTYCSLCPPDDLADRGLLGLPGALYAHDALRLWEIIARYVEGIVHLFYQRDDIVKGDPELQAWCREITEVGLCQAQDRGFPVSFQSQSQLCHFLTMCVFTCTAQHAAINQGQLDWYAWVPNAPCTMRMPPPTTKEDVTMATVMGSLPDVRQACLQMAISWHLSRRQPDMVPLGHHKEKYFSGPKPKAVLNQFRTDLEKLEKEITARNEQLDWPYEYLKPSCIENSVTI
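Purified human 12hLO at 150 nM in 25 mM Hepes, 0.01% Triton X-100, pH 7.0, preincubated 15 min at room temperature with compound. Reaction started with 40 uM arachidonic acid, 30 min at room temperature. Hydroperoxide measured by Fe-xylenol orange, 573/405 nm absorbance ratio.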
IDH1 R132H inh – qHTS for Inhibitors of mutant isocitrate dehydrogenase 1 (IDH1): qHTS; Isocitrate dehydrogenase [NADP] cytoplasmic (Homo sapiens), O75874; IDH1-R132H enzyme, NADPH consumption, diaphorase/resazurin fluorescence; Potency, µM (titrated, usually from 76.6 µM), usual class: inhibitors; 390,000 tested, 0.093% active; further: nearly all actives have a fitted effect of over 65% in size
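IDH1-R132H (0.5 ug/mL) preincubated 30 min with compound, then NADPH (0.016 mM) and alpha-KG (2 mM) added; 80 min at RT, pH 7.5. Remaining NADPH coupled via diaphorase/resazurin to fluorescence (540/590 nm); concentration-response curves normalized to no-enzyme control.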
LDHA block – qHTS assay for inhibitors of human lactate dehydrogenase; L-lactate dehydrogenase A chain (Homo sapiens), P00338; activity change, % (values are at about 110 or 230 µM); 480,000 tested, 0.15% active; purified LDHA, NADH/diaphorase-resazurin fluorescence; stronger effect = lower value; in the data active means activity change below about -30%; inconclusive means mostly about -25% to -30%
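Remaining NADH was detected by diaphorase (0.133 mg/mL) converting 37 µM resazurin to fluorescent resorufin, read at 0 and 20 minutes. The preceding 5-minute room-temperature reaction used 2 nM LDHA, 0.2 mM sodium pyruvate and 0.06 mM NADH at pH 7.4.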
FLuc counter 3 – Nrf2 qHTS screen for inhibitors: Purified Fluc Biochemical Counterscreen for Hit Validation; AID 720522, 2013; purified firefly luciferase, luminescence inhibition; Potency, µM (doses to about 57.5 µM), most hits filed as inhibitors; shares compounds with Nrf2 inh; 1,400 tested, 4% active; further: nearly all actives have a fitted effect of over 65% in size
A549 tox-2 – Nrf2 qHTS screen for inhibitors: A549 ARE-Fluc Cytotoxicity Counterscreen for Hit Validation; A549 ARE-Fluc cells, cytotoxicity counterscreen; AID 720523, 2013; shares compounds with Nrf2 inh; Potency, µM (top dose mostly 46.1 µM), hits mostly inhibitors; 1,400 tested, 2% active;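 further: cells exposed to compounds for 18 to 24 hours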
ARE-Fluc inh – Nrf2 qHTS screen for inhibitors: Nrf2 A549 ARE-Fluc Confirmation Assay for Hit Validation; 1,400 tested, 74% active; A549 ARE-firefly luciferase reporter, luminescence; shares compounds with Nrf2 inh; Potency, µM (top dose mostly 46.1 µM), hits mostly inhibitors; further: nearly all actives have a fitted effect of over 65% in size
A number is an active result; [ ] = remark or other dose. Unless noted, the call rests on the fitted dose curve; in most records, active means well fitted curve in the direction sought with a large enough effect; inconclusive means small, poorly fitted or top-dose-only effect, or another doubt; inactive means no such curve, though single readings can be large; an effect the other way counts as inactive or inconclusive.

What do the screens show for `CCCCCCC1CC[S+](c2cc(O)ccc2O)CC1` (centres undefined)?
12-LOX inh: inconclusive; LDHA block: inactive

Results for c1csc(CNc2ncnc3sccc23)c1 ?
A549 tox-1: inactive; Nrf2 inh: 5.8µM; Nrf2 ARE act: inactive; 12-LOX inh: inactive; IDH1 R132H inh: inactive; LDHA block: inactive; FLuc counter 3: inactive; A549 tox-2: inactive; ARE-Fluc inh: 7.3µM

What do the screens show for `COc1cccc(-c2cnc3c(NC=O)cc(-c4ccc(OC)cc4OC)cn23)c1`?
Nrf2 ARE act: inactive; 12-LOX inh: inactive; LDHA block: inactive

Results for CSc1ccccc1OCc1cc(C(=O)NC2CCc3ccccc32)no1 (centres undefined) ?
A549 tox-1: inactive; Nrf2 inh: inactive; Nrf2 ARE act: inactive; 12-LOX inh: inactive; IDH1 R132H inh: inactive; LDHA block: inactive

What do the screens show for `Fc1ccc(NC(=S)N2CCCN(c3ccc(C(F)(F)F)cn3)CC2)c(F)c1`?
A549 tox-1: inactive; Nrf2 inh: 2.9µM; Nrf2 ARE act: inactive; 12-LOX inh: inactive; IDH1 R132H inh: inactive; LDHA block: inactive; FLuc counter 3: inactive; A549 tox-2: inactive; ARE-Fluc inh: 5.8µM

What do the screens show for `CN(C)c1ccc(CNC(=O)C2CCCN(S(=O)(=O)c3ccc4c(c3)CCCC(=O)N4)C2)cc1` (centres undefined)?
A549 tox-1: inactive; Nrf2 inh: 5.8µM; Nrf2 ARE act: inactive; 12-LOX inh: inactive; IDH1 R132H inh: inactive; LDHA block: inactive; FLuc counter 3: inactive; A549 tox-2: inactive; ARE-Fluc inh: inconclusive

How did Cc1ccc(C)c(OCc2ccc(C(=O)Nc3ccc([N+](=O)[O-])cn3)o2)c1 do in these assays?
A549 tox-1: inactive; Nrf2 inh: 2.9µM; Nrf2 ARE act: inactive; 12-LOX inh: inactive; IDH1 R132H inh: inactive; LDHA block: inactive; FLuc counter 3: inactive; A549 tox-2: inactive; ARE-Fluc inh: 5.2µM

Results for Cc1cccc(C(=O)Nc2nc(-c3nnn(-c4cc(C)ccc4C)c3C)ns2)c1 ?
A549 tox-1: inactive; Nrf2 inh: 9.2µM; Nrf2 ARE act: inactive; 12-LOX inh: inactive; IDH1 R132H inh: inactive; LDHA block: inactive; FLuc counter 3: inactive; A549 tox-2: inactive; ARE-Fluc inh: 7.3µM

What do the screens show for `C[C@]12C=CC(=O)C=C1CC[C@@H]1[C@@H]2[C@@H](O)C[C@@]2(C)[C@H]1CC[C@]2(O)C(=O)CO`?
A549 tox-1: inactive; Nrf2 inh: 0.058µM; Nrf2 ARE act: inactive; 12-LOX inh: inactive; IDH1 R132H inh: inactive; LDHA block: inactive; FLuc counter 3: inactive; A549 tox-2: inactive; ARE-Fluc inh: 0.073µM

How did N#Cc1c(-c2ccccc2)cc(-c2ccc3c(c2)OCO3)[nH]c1=O do in these assays?
A549 tox-1: inactive; Nrf2 inh: inactive; Nrf2 ARE act: inactive; 12-LOX inh: inconclusive; IDH1 R132H inh: inactive; LDHA block: inactive

What do the screens show for `COc1cc(/C=C/C(=O)c2ccccc2C)cc(OC)c1OC(F)F`?
12-LOX inh: inactive; LDHA block: inactive

How did COc1ccc(NC(=O)c2ccc(COCC(F)(F)C(F)F)cc2)cc1OC do in these assays?
A549 tox-1: inactive; Nrf2 inh: inactive; Nrf2 ARE act: inactive; 12-LOX inh: inactive; IDH1 R132H inh: inactive; LDHA block: inactive

What do the screens show for `CCCOC(c1ccccc1)(c1ccc(C(F)(F)F)cc1)C(Oc1nc(C)cc(C)n1)C(=O)O` (centres undefined)?
A549 tox-1: inactive; Nrf2 inh: 3.3µM; Nrf2 ARE act: inactive; 12-LOX inh: inactive; IDH1 R132H inh: inactive; LDHA block: inactive; FLuc counter 3: inactive; A549 tox-2: inactive; ARE-Fluc inh: 1.8µM

What do the screens show for `COc1ccc(CC(=O)Nc2cccc(S(=O)(=O)N3CCCCCC3)c2)cc1OC`?
A549 tox-1: inconclusive; Nrf2 inh: 1.8µM; Nrf2 ARE act: inactive; 12-LOX inh: inactive; IDH1 R132H inh: inactive; LDHA block: inactive; FLuc counter 3: inactive; A549 tox-2: inactive; ARE-Fluc inh: 4.1µM

Results for Cn1cccc1/C=C1/SC(=S)N(CC(=O)O)C1=O ?
A549 tox-1: inconclusive; Nrf2 inh: inactive; Nrf2 ARE act: inactive; 12-LOX inh: inactive; IDH1 R132H inh: inactive; LDHA block: inactive

Results for COC(=O)c1c(C)oc2ccc(N(C(=O)c3ccncc3)S(=O)(=O)c3ccc(OC)cc3)cc12 ?
A549 tox-1: inconclusive; Nrf2 inh: 0.82µM; Nrf2 ARE act: inactive; 12-LOX inh: inactive; IDH1 R132H inh: inactive; LDHA block: inactive; FLuc counter 3: inactive; A549 tox-2: inactive; ARE-Fluc inh: 15µM

Results for Cc1nc(N(C)C)ncc1C(=O)NCc1ccccc1Cl ?
12-LOX inh: inactive; LDHA block: inactive

What do the screens show for `COc1cc(OC)cc(C(=O)N2CCN(C(=O)c3ccc(-c4ccccc4)cc3)CC2)c1`?
A549 tox-1: inactive; Nrf2 inh: inactive; Nrf2 ARE act: inactive; 12-LOX inh: inactive; IDH1 R132H inh: inactive; LDHA block: inactive

What do the screens show for `S=C(NN=Cc1ccccn1)N(Cc1ccccn1)Cc1ccccn1`?
A549 tox-1: inactive; Nrf2 inh: inconclusive; Nrf2 ARE act: inactive; 12-LOX inh: inconclusive; IDH1 R132H inh: inactive; LDHA block: inactive; FLuc counter 3: inconclusive; A549 tox-2: inconclusive; ARE-Fluc inh: 2.3µM

How did CNC(=S)Nc1ccc(N2CCN(c3ccc(C(F)(F)F)cn3)CC2)nc1 do in these assays?
A549 tox-1: inactive; Nrf2 inh: 4.1µM; Nrf2 ARE act: inactive; 12-LOX inh: inactive; IDH1 R132H inh: inactive; LDHA block: inactive; FLuc counter 3: inactive; A549 tox-2: inactive; ARE-Fluc inh: 6.5µM

Compound activity as filed in PubChem.
